Test results reported in the supplement of paper PMC10981050.
Several values for one entry are separate records, joined by “and”; a condition that tells them apart may be missing. Equal entries are not always repeated. Structures can show the parent of a compound that is named as a salt.

How the values were obtained:
Test in all cases: cell viability relative to vehicle control; higher = less cytotoxic
Settings in all cases: 10 µM
K562 = system: K562
Method in brief: (§1)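 Each screen used CRISPR-edited mutant and wild-type clones from four leukaemia lines. Compounds were acoustically dispensed at a single 10 µM dose, and CellTiter-Glo luminescence was read after 48 h with the supernatant first removed. Viability was analysed in Genedata Screener and given as percent of the on-plate vehicle control.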

MARIMO = system: MARIMO
Method in brief: as §1

MOLM14 = system: MOLM14
Method in brief: as §1

OCI-AML2 = system: OCI-AML2
Method in brief: as §1

Row | Structure (SMILES) | cell viability (K562; SRSF2 genotype: SRSF2 P95H/wt) | cell viability (K562; SRSF2 genotype: SRSF2 wt/wt) | cell viability (MARIMO; SRSF2 genotype: SRSF2 P95H/wt) | cell viability (MARIMO; SRSF2 genotype: SRSF2 wt/wt) | cell viability (MOLM14; SRSF2 genotype: SRSF2 P95H/wt) | cell viability (MOLM14; SRSF2 genotype: SRSF2 wt/wt) | cell viability (OCI-AML2; SRSF2 genotype: P95H/wt) | cell viability (OCI-AML2; SRSF2 genotype: wt/wt)
1 | Cc1ccc(Nc2cc(N[C@@H]3CCCC[C@@H]3N)nnc2C(N)=O)nc1C | 80.8% and 84.1% | 80.7% | 76.2% | 79% | 18.6% | 18% | 15.1% | 25.2%
2 | CC(C)=CCC[C@@](C)(O)[C@H]1CC[C@@]2(C)[C@@H]1[C@H](O)C[C@@H]1[C@@]3(C)CC[C@H](O)C(C)(C)C3CC[C@]12C (stereo partly drawn) [(20R)-Protopanaxdiol] | 109% and 101% | 96% | 103% | 105% | 106% | 102% | 103% | 101%
3 | CS(=O)(=O)c1cccc(CNc2nc(Nc3ccc4c(c3)CCC(=O)N4)ncc2C(F)(F)F)c1 | 77% and 90.4% | 98.3% | 49.7% | 48.8% | 8.16% | 5.1% | 9.56% | 16.9%
4 | O=C(CSc1nc2c(c(=O)n1-c1ccccc1)SCC2)Nc1ccc(-c2ccccc2)cn1 | 88.8% and 93.3% | 92.7% | 100% | 98.2% | 100% | 96.8% | 93.1% | 103%
5 | Cc1nc(C#Cc2ccnc(Cl)c2)c(C)n1-c1ccc(OC(F)(F)F)cc1 | 75.6% and 89.6% | 75.7% | 82.7% | 88.9% | 78.8% | 80.2% | 55.7% | 68.7%
6 | CCCCC1C(=O)N(c2ccccc2)N(c2ccccc2)C1=O [Phenylbutazone (Butazolidin, Butatron)] | 98.1% and 102% | 94.9% | 97.2% | 102% | 98% | 99.9% | 106% | 107%
7 | CC1(C)CCC2(C(=O)O)CCC3=C(CCC4C3(C)CCC3C4(C)CC(O)C(O)C3(C)C(=O)O)C2C1 (stereo not drawn) [Polygalic acid] | 86.1% and 86.3% | 82% | 89.8% | 92% | 87.7% | 87.9% | 83.1% | 95.3%
8 | CCCC[C@@H](C=O)NC(=O)[C@H](CC(C)C)NC(=O)OCc1ccccc1 [Calpeptin] | 91.3% and 95.4% | 98.5% | 90.9% | 95.2% | 83.2% | 98.9% | 96.6% | 101%
9 | COc1ccc2cccc(CCNC(C)=O)c2c1 [Agomelatine] | 110% and 101% | 104% | 97.7% | 106% | 104% | 102% | 101% | 101%
10 | CN(C)CCC=C1c2ccccc2C(C)(C)c2ccccc21 [Melitracen hydrochloride] | 68.2% and 69.9% | 82.3% | 62.9% | 69.7% | 63.8% | 77.6% | 61.3% | 65.3%
11 | COc1c(N2CCNC(C)C2)c(F)cc2c(=O)c(C(=O)O)cn(C3CC3)c12 (stereo not drawn) [Gatifloxacin] | 97.2% and 103% | 108% | 112% | 108% | 102% | 101% | 104% | 100%
12 | O=C1C(c2[nH]c3ccc(S(=O)(=O)O)cc3c2O)=Nc2ccc(S(=O)(=O)O)cc21 [Indigo carmine] | 98.1% and 93.6% | 94.2% | 94.5% | 106% | 83.1% | 99.5% | 79.9% | 84%
13 | C[C@]12CC[C@@H]3c4ccc(OC(=O)c5ccccc5)cc4CC[C@H]3[C@@H]1CC[C@@H]2O [Estradiol Benzoate] | 62.1% and 62.4% | 77.2% | 54.6% | 35.6% | 82.6% | 76.1% | 58.4% | 46.7%
14 | Cc1ccc(C=O)o1 [5-Methyl furfural] | 104% | 95.7% | 99.8% | 94.2% | 99.1% | 101% | 103% | 103%
15 | COc1cc(C(=O)OCCCCNC(=N)N)cc(OC)c1O [Leonurine] | 105% and 99% | 95.2% | 98.4% | 112% | 95.2% | 104% | 94.4% | 107%
16 | CC[C@@H]1[C@H]2CCCCN3[C@H]2[C@H](C[C@H]3[C@@H]2C[C@H](C)C(=O)O2)[C@@H]2[C@H]1OC(=O)[C@H]2C [Tuberostemonine] | 84.4% and 95% | 88.8% | 83.6% | 89.3% | 64% | 97.8% | 107% | 100%
17 | CC(C)c1c(-c2ccccc2)nc2c(C#N)c[nH]n2c1=O | 105% and 99.3% | 108% | 103% | 93.5% | 97.8% | 98.8% | 103% | 101%
18 | COc1cc(/C=C/C(=O)O[C@H]2[C@H](O)[C@@H](CO)O[C@@]2(CO)O[C@H]2O[C@H](CO)[C@@H](O)[C@H](O)[C@H]2O)ccc1O [Sibiricose A5] | 113% and 112% | 115% | 108% | 99.2% | 110% | 112% | 107% | 95.7%
19 | C=C(Cc1ccccc1Cl)C(=O)OCC | 95.9% and 107% | 91.8% | 107% | 100% | 96.2% | 98.2% | 106% | 101%
20 | COc1ccc(-c2coc3cc(O[C@@H]4O[C@H](CO)[C@@H](O)[C@H](O)[C@H]4O)ccc3c2=O)cc1O [Calycosin-7-O-beta-D-glucoside] | 95% and 99% | 98.5% | 93% | 105% | 112% | 110% | 97.1% | 106%
21 | O=C1CC(=O)c2c(Cl)c(Cl)c(Cl)c(Cl)c21 | 92.3% and 95% | 92.2% | 99.7% | 96.6% | 95.3% | 93.7% | 99.7% | 104%
